Screening data from PubChem BioAssay.
FMDV inh: High Throughput Screening for Foot and Mouth Disease Virus Antivirals | FMDV antiviral cell-based qHTS | Potency, µM (series often up to 57.9 µM), for inactives: at the highest dose activity change, negative = inhibition, usual class: inhibitors | 410,000 tested, 1.2% active | AID 1159524, 2015; calls by dose curve; tested in HEK293T cells; further: read-out not given here; potency means the concentration at half of the fitted maximal effect; nearly all actives have a fitted effect of over 45% in size
Lassa entry inh: qHTS for Inhibitors of binding or entry into cells for Lassa Virus. Potency, µM (top dose mostly 37.9 µM), inactives show top-dose activity change, negative = inhibition, actives largely listed as inhibitors. Lassa virus pseudotype entry inhibition, cell reporter. 300,000 tested, 1.2% active; calls by dose curve; tested in HEK293 cells; further: potency means the concentration at half of the fitted maximal effect; nearly all actives have a fitted effect of over 50% in size
MARV entry inh: qHTS for inhibitors of binding or entry into cells for Marburg Virus | Marburg virus pseudotyped entry inhibition, cell reporter | Potency, µM (top dose mostly 37.8 µM), without a hit: at the top dose activity change, negative = inhibition, actives largely listed as inhibitors | 300,000 tested, 1.8% active | AID 540276, 2011; calls by dose curve; tested in HEK293 cells; further: potency means the concentration at half of the fitted maximal effect
HCV inhibitor: qHTS Assay for Inhibitors of Hepatitis C Virus (HCV). Huh7.5.1 HCVcc-Cre infection, luciferase reporter, 44 h. Potency, µM (doses to about 41.8 µM), inactives show top-dose activity change, negative = inhibition, actives largely listed as inhibitors. 340,000 tested, 3.4% active; active means well fitted inhibition curve with a large enough effect; inconclusive means small, poorly fitted or top-dose-only effect, or another doubt; inactive means no such curve, though single readings can be large or run the other way; further: potency means the concentration at half of the fitted maximal effect
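Cells seeded at 1,000/well and cultured 4 h, then compounds added followed by HCVcc-Cre virus (~0.5 moi). After 44 h further culture, luciferase substrate was added, plates held 15 min at room temperature, and luminescence read for 15 sec.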
HCMV inh: qHTS Assay for inhibitors of the human cytomegalovirus (HCMV); 410,000 tested, 4.5% active; activity change, negative = inhibition, % at 57.5 µM; HFF cells, HCMV-luciferase reporter, 72 h; hits give low values; in the data active means activity change below about -60%; inconclusive means no clear call, values can overlap the other calls; inactive means above about -39%
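Human foreskin fibroblasts infected with luciferase-reporter HCMV at MOI 1 PFU/cell, compounds at two doses. Luciferase measured 72 h post infection; normalized to buffer-only basal and Salinomycin (10uM) controls.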
* = called active by the depositor; [ ] = another dose, or the depositor's remark. Shown are actives, neighbours in structure and some others; about 7.9% of the full set was active somewhere. On the % scale 0 is the no-effect control and ±100 the full control effect.

`Clc1ccc(-c2c[n+](Cc3ccc(Br)cc3)c3n2CCCCC3)cc1` gave FMDV inh 6%, Lassa entry inh -18%[46.1 µM], MARV entry inh inconclusive, HCV inhibitor 12% and HCMV inh -68*.
`COc1ccc2c(c1)/C(=N/OC(=O)c1cccs1)CCC2` gave FMDV inh -9%, Lassa entry inh -2%, MARV entry inh 21%[46.1 µM], HCV inhibitor -13% and HCMV inh -13.
Screening CCc1nnc(SCc2ccc(F)cc2Cl)c2cc3sccc3n12 returned FMDV inh -11%, Lassa entry inh 1%[46.1 µM] and HCMV inh inconclusive.
`Cc1ccccc1-c1noc(-c2cccnc2N(C)Cc2ccc(Cl)cc2)n1` gave FMDV inh -19%, Lassa entry inh 13%[46.1 µM], MARV entry inh -8%[46.1 µM] and HCMV inh -7.
CCC(C)c1ccc(NC(=O)c2[nH]c(C)c(C(C)=O)c2C)cc1 (stereo unspecified) was read as FMDV inh 17%, Lassa entry inh -17%[46.1 µM], MARV entry inh inconclusive, HCV inhibitor inconclusive and HCMV inh 56.
CCC(=O)N1CCCc2cc(S(=O)(=O)Nc3ccc(C)c(C)c3)ccc21 was read as FMDV inh 0%, Lassa entry inh inconclusive, MARV entry inh -1%[46.1 µM] and HCMV inh -17.
Screening CCOCCCNC(=S)NCCCNc1nc2ccc(C)cc2cc1C#N returned HCMV inh -91*.
Cc1nn(Cc2ccc(Cl)cc2Cl)c(Cl)c1C(=O)NC1CCCc2ccccc21 (stereo unspecified) was read as FMDV inh 20µM*, Lassa entry inh 5%, MARV entry inh 6%, HCV inhibitor 0% and HCMV inh 26.
Screening O=C(Nc1ccccc1)Nc1n[nH]c2nnc(-c3ccccc3)c(-c3ccccc3)c12 returned FMDV inh inconclusive, HCV inhibitor 14µM* and HCMV inh 8.
For CCOC(=O)c1c(CSc2nc(C)cc(C)c2C#N)n(C)c2cc(Br)c(OC(C)=O)cc12 the results were FMDV inh inconclusive, Lassa entry inh inconclusive, MARV entry inh -3%, HCV inhibitor inconclusive and HCMV inh -94*.
CC(=O)[C@@]1(O)CC[C@H]2[C@@H]3C[C@H](C)C4=CC(=O)CC[C@]4(C)[C@H]3CC[C@@]21C was read as FMDV inh 28µM*, Lassa entry inh inconclusive, MARV entry inh -27%, HCV inhibitor inconclusive and HCMV inh inconclusive.
Screening Cc1cc(NC(=O)Cn2cc([N+](=O)[O-])cn2)n(Cc2ccc(F)cc2)n1 returned FMDV inh -24%, Lassa entry inh 14%, MARV entry inh 1%, HCV inhibitor -3% and HCMV inh -14.
`Cc1cccc(C(=O)NNc2ncnc3c2cnn3-c2ccc(C)cc2C)c1` gave FMDV inh -10%, Lassa entry inh 9%[46.1 µM] and HCMV inh -10.
For CCN1C(=O)c2ccccc2Sc2ccc(C(=O)NC(C)C)cc21 the results were FMDV inh -8%, HCV inhibitor 7% and HCMV inh -101*.
For CN(C)c1ccc(C=Nc2ccccc2)cc1 the results were Lassa entry inh inconclusive, MARV entry inh 27%, HCV inhibitor 2% and HCMV inh 4.
Screening CCOc1cc(CNCCCN2CCOCC2)ccc1OCC(=O)Nc1cccc2ccccc12 returned FMDV inh 5%, Lassa entry inh 15µM*, MARV entry inh inconclusive, HCV inhibitor 14µM* and HCMV inh inconclusive.
CCOC1=C2CN(S(=O)(=O)c3ccc(C)cc3)C(c3cccc(Cl)c3)CC2NC(c2ccccc2)C1 (stereo unspecified) was read as FMDV inh 5% and HCMV inh 35.
Screening CC(=O)/C(=C/Nc1ccc(Oc2ccccc2)cc1)c1ccccc1 returned FMDV inh -1%, Lassa entry inh inconclusive, MARV entry inh 3%, HCV inhibitor 5% and HCMV inh -77*.
`COCCCNc1nnc(Cc2ccc(Cl)cc2)c(=O)[nH]1` gave FMDV inh -28%, HCV inhibitor -2% and HCMV inh -75*.
Screening CC(=O)C1CCC2C3CC(C)=C4CC(O)CCC4(C)C3CCC12C (stereo unspecified) returned FMDV inh -16%, Lassa entry inh 0%[46.1 µM], MARV entry inh inconclusive, HCV inhibitor inconclusive and HCMV inh -34.
`COc1ccccc1C1CN(Cc2cccc3c2OCO3)Cc2ccccc2O1` (stereo unspecified) gave FMDV inh 4%.
`COc1ccc(C(=O)C[n+]2ccc3c(c2)nc(-c2ccccc2)n3C)cc1` gave FMDV inh -27%, Lassa entry inh 15%, MARV entry inh 11%, HCV inhibitor 1% and HCMV inh -91*.
c1ccc(C[C@H]2CN=C(Nc3ccccc3)N2CC2CCCCC2)cc1 was read as FMDV inh -14%, HCV inhibitor -29% and HCMV inh 21.
For Cc1ccc(Nc2c(-c3ccccn3)nc3ccc(Br)cn23)cc1 the results were FMDV inh -21%, Lassa entry inh 18%[46.1 µM], MARV entry inh 0%[46.1 µM] and HCMV inh 4.
Screening COc1ccc(C2CC(c3ccccc3)=NN2S(=O)(=O)c2ccccc2)cc1 (stereo unspecified) returned FMDV inh -3%, HCV inhibitor 13µM* and HCMV inh -40.
`Cc1ccc(NC(=O)COC(=O)c2c(-c3ccccc3)noc2C)cc1` gave FMDV inh -26%, HCV inhibitor inconclusive and HCMV inh -8.
For Cc1ccc(NC(=O)Nc2cc3c(cc2N2CCCCC2)n(C)c(=O)n3C)cc1Cl the results were FMDV inh inconclusive, Lassa entry inh inconclusive, MARV entry inh -18%[46.1 µM] and HCMV inh -99*.
Nc1c(C(=O)Nc2ccc(F)cc2)sc2nc(-c3ccco3)ccc12 was read as FMDV inh 0%, Lassa entry inh inconclusive, MARV entry inh inconclusive, HCV inhibitor inconclusive and HCMV inh -14.
Screening COc1ccc(NC(=O)CSc2nc3ccccc3nc2N2CCCC2)c(OC)c1 returned FMDV inh -18%, HCV inhibitor 6% and HCMV inh -28.
Screening Fc1ccccc1Nc1nc(N2CCOCC2)nc(N2CCOCC2)n1 returned FMDV inh -27%, HCV inhibitor inconclusive and HCMV inh 19.
`CCCCCC(=O)Nc1ccc(N2CCN(CC)CC2)c(Cl)c1` gave FMDV inh inconclusive, Lassa entry inh -1%, MARV entry inh 2%, HCV inhibitor 22µM* and HCMV inh 60.
